Experimental data from ChEMBL document CHEMBL2218924, “A broad activity screen in support of a chemogenomic map for kinase signalling research and drug discovery” (Biochem J, 2013).

Key:
[1] = biological target: Ribosomal protein S6 kinase alpha-1 (Homo sapiens) (UniProt Q15418); details: at 1 µM
[2] = biological target: Ribosomal protein S6 kinase alpha-1 (Homo sapiens) (UniProt Q15418); details: at 10 µM
[3] = biological target: Ribosomal protein S6 kinase alpha-3 (Homo sapiens) (UniProt P51812); details: at 1 µM
[4] = biological target: Ribosomal protein S6 kinase alpha-3 (Homo sapiens) (UniProt P51812); details: at 10 µM
[5] = biological target: Ribosomal protein S6 kinase alpha-2 (Homo sapiens) (UniProt Q15349); details: at 1 µM
[6] = biological target: Ribosomal protein S6 kinase alpha-2 (Homo sapiens) (UniProt Q15349); details: at 10 µM
[7] = biological target: Ribosomal protein S6 kinase alpha-6 (Homo sapiens) (UniProt Q9UK32); details: at 1 µM
[8] = biological target: Ribosomal protein S6 kinase alpha-6 (Homo sapiens) (UniProt Q9UK32); details: at 10 µM
[9] = biological target: Mitogen-activated protein kinase 14 (Homo sapiens) (UniProt Q16539); details: at 1 µM
[10] = biological target: Mitogen-activated protein kinase 14 (Homo sapiens) (UniProt Q16539); details: at 10 µM

Chain of Ribosomal protein S6 kinase alpha-6 (Homo sapiens) (Q9UK32 whole entry): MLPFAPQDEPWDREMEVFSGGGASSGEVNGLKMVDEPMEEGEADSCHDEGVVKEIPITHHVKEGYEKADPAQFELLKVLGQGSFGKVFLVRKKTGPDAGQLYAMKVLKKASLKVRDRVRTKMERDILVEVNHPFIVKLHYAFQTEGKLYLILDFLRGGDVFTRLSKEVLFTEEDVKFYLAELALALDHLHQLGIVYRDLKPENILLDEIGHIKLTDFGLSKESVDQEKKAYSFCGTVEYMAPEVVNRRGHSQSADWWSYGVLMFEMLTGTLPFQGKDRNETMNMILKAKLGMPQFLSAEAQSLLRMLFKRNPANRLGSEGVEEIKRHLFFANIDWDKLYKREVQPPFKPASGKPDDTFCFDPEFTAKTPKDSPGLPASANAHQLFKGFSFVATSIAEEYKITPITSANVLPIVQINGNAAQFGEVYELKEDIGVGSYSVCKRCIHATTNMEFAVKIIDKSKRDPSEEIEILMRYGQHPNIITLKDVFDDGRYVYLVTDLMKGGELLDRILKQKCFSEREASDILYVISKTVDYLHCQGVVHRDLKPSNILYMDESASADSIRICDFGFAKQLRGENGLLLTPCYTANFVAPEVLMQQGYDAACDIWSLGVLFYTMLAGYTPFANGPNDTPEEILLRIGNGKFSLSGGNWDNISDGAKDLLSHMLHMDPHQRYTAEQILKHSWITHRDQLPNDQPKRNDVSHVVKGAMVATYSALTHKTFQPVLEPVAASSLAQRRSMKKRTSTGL
Chain of Ribosomal protein S6 kinase alpha-1 (Homo sapiens) (Q15418 whole entry): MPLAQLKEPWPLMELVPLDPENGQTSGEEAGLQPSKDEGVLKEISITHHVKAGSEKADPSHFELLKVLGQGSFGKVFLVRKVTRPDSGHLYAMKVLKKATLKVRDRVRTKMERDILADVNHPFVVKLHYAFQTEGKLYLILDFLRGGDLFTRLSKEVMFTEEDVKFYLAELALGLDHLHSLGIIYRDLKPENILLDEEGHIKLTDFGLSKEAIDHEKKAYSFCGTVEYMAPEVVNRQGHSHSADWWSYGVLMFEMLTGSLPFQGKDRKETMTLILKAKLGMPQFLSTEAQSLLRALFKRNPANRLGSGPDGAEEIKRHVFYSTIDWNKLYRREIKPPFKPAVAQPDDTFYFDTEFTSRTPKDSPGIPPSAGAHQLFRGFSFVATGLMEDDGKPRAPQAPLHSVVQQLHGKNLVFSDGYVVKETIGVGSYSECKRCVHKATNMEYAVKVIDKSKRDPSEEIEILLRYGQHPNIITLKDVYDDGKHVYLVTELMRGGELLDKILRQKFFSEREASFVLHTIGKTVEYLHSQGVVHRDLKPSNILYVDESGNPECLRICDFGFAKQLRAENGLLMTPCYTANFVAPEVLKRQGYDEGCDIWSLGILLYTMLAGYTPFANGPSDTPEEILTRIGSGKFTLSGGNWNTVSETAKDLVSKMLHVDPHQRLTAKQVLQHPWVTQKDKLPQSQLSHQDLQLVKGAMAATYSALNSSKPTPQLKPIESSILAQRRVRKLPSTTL
Chain of Ribosomal protein S6 kinase alpha-2 (Homo sapiens) (Q15349 whole entry): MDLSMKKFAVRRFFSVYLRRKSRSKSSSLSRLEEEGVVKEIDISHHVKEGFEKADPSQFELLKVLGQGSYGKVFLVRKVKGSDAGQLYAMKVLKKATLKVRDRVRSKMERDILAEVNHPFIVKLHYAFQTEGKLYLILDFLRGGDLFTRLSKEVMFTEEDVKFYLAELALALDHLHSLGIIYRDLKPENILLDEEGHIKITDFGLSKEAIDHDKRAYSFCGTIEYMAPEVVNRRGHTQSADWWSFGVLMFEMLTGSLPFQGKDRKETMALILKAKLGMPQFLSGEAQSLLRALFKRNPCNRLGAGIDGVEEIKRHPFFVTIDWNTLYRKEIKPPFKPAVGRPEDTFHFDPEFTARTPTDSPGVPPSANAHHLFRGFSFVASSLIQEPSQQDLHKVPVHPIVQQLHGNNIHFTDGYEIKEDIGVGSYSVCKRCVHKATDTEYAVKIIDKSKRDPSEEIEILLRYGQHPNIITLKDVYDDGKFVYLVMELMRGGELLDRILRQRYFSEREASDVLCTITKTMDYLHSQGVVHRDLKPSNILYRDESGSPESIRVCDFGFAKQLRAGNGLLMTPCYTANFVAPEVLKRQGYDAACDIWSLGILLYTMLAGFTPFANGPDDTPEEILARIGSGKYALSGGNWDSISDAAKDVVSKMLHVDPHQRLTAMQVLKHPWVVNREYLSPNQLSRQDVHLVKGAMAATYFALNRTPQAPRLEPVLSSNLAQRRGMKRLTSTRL
Chain of Ribosomal protein S6 kinase alpha-3 (Homo sapiens) (P51812 whole entry): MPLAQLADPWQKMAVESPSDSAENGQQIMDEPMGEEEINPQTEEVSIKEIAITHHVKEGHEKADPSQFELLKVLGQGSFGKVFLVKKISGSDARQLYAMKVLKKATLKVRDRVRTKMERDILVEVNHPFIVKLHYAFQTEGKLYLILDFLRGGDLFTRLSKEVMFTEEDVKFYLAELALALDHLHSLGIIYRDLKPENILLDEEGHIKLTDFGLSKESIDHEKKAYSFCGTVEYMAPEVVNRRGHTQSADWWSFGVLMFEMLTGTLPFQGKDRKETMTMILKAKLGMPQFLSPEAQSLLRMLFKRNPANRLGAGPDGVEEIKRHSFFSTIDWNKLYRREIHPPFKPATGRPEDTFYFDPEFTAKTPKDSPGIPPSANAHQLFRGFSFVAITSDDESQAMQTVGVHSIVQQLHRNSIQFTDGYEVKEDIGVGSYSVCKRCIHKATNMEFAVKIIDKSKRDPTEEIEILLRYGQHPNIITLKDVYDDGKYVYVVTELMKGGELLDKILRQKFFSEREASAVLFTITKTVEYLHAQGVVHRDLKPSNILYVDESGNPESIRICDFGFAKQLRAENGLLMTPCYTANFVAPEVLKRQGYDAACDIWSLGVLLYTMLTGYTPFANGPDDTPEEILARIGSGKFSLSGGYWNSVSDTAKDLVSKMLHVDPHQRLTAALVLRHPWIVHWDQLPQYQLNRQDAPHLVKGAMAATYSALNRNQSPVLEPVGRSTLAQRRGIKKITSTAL
Chain of Mitogen-activated protein kinase 14 (Homo sapiens) (Q16539 whole entry): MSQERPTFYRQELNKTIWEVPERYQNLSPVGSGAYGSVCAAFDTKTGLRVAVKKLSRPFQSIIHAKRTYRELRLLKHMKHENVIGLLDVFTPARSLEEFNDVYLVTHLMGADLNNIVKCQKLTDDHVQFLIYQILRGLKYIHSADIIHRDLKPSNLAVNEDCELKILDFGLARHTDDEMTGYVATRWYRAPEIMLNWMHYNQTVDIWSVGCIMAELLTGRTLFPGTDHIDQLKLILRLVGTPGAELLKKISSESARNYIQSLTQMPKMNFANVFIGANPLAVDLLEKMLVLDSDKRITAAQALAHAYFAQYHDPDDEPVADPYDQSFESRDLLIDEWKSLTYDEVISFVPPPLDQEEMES

Row | SMILES | residual activity [1] [%] | residual activity [2] [%] | residual activity [3] [%] | residual activity [4] [%] | residual activity [5] [%] | residual activity [6] [%] | residual activity [7] [%] | residual activity [8] [%] | residual activity [9] [%] | residual activity [10] [%]
1 | Cn1cc(/C=C2\C(=O)Nc3ccc(S(N)(=O)=O)cc32)c2ccccc21 | 9 | 6 | 9 | 1 | 4 | 0 | 21 | 10 | 94 | 96
2 | COc1ccc(OC)c2c(=S)c3ccccc3[nH]c12 | 116 | 106 | 99 | 107 | 90 | 88 | 98 | 98 | 88 | 91
3 | CC(=O)O/N=C1\C(=C2\C(=O)Nc3cc(Br)ccc32)Nc2ccccc21 | 105 | 59 | 40 | 28 | 71 | 34 | 74 | 89 | 88 | 85
4 | C[C@@H](N)[C@H]1CC[C@H](C(=O)Nc2ccncc2)CC1 |  | 48 |  |  | 62 | 11 | 110 | 60 | 106 | 107
5 | COc1cc2ncc(-c3ccccc3)nc2cc1OC |  |  | 54 | 25 | 100 | 68 | 92 | 94 | 92 | 88
6 | Cn1nc2c3c(cccc31)C(=O)c1ccccc1-2 |  | 93 | 58 | 42 | 90 | 63 | 59 | 67 | 91 | 90
7 | CC#CC(=O)Nc1cc2c(Nc3ccc(F)c(Cl)c3)ncnc2cn1 | 113 | 101 | 104 | 107 | 99 | 96 | 116 | 105 | 91 | 98
8 | O=C(Nc1cccc(Nc2cc(Nc3cccc(C(F)(F)F)c3)ncn2)c1)C1CC1 | 105 | 79 | 106 | 66 | 99 | 55 | 103 | 99 | 80 | 40
9 | COc1ccc(S(=O)(=O)N(CCO)c2ccccc2CN(C)C/C=C/c2ccc(Cl)cc2)cc1 | 119 | 103 | 60 | 61 | 106 | 92 | 108 | 90 | 93 | 96
10 | Oc1ccc(Nc2nc(-c3ccc(Cl)cc3)cs2)cc1 | 113 | 103 | 75 | 86 | 91 | 80 | 93 | 113 | 89 | 35
11 | CN(C)CCCn1cc(C2=C(c3c[nH]c4ccccc34)C(=O)NC2=O)c2ccccc21 | 15 | 2 |  |  |  |  | 4 | 3 | 109 | 106
12 | Ic1cccc(CSc2nnc(-c3ccncc3)o2)c1 | 55 | 46 | 39 | 28 | 30 | 24 | 97 | 100 | 90 | 79
13 | N#C/C(=C(\N)Sc1ccc(N)cc1)c1ccccc1C(F)(F)F | 40 | 42 | 28 | 15 | 53 | 48 | 103 | 104 | 87 | 82
14 | Cc1cccc(-c2[nH]c(C(C)(C)C)nc2-c2ccc3c(c2)OCO3)n1 |  |  | 67 | 47 | 101 | 97 |  |  | 49 | 16
15 | CO[C@H]1C[C@@H]2CC[C@@H](C)[C@@](O)(O2)C(=O)C(=O)N2CCCC[C@H]2C(=O)O[C@H]([C@H](C)C[C@@H]2CC[C@@H](O)[C@H](OC)C2)CC(=O)[C@H](C)/C=C(\C)[C@@H](O)[C@@H](OC)C(=O)[C@H](C)C[C@H](C)/C=C/C=C/C=C/1C | 110 | 112 | 44 | 55 | 102 | 90 | 105 | 112 | 72 | 83
16 | Cn1cnc2cc3c(Nc4cccc(Br)c4)ncnc3cc21 | 97 | 92 | 108 | 93 | 101 | 70 | 115 | 68 | 64 | 25
17 | COc1cc2ncnc(Nc3ccc(O)c(Br)c3)c2cc1OC | 92 | 45 | 39 | 12 | 44 | 7 | 69 | 18 | 51 | 14
18 | O=Nc1c(-c2c(O)[nH]c3ccccc23)[nH]c2ccccc12 | 40 | 6 | 50 | 7 | 19 | 4 | 20 | 12 | 94 | 78

Row | SMILES | residual activity [1] [%] | residual activity [2] [%] | residual activity [3] [%] | residual activity [4] [%] | residual activity [5] [%] | residual activity [6] [%] | residual activity [7] [%] | residual activity [8] [%] | residual activity [9] [%] | residual activity [10] [%]
19 | Cc1cc(Nc2nc(-c3ccccc3)nc3ccccc23)n[nH]1 | 51 | 15 | 58 | 11 | 29 | 6 | 43 | 8 |  | 64
20 | c1ccc(-c2n[nH]cc2-c2ccnc3ccccc23)nc1 |  |  | 60 | 62 | 108 | 95 |  |  | 49 | 15
21 | Oc1n[nH]c2nnc(-c3c(-c4ccccc4)nn4ccccc34)cc12 | 114 | 111 | 96 | 86 | 90 | 78 | 91 | 106 | 93 | 85
22 | O=C1Nc2ccccc2/C1=C1/Nc2ccccc2/C1=N\OCCC(O)CO (stereo not drawn) | 18 | 12 | 15 | 1 | 11 | 2 | 7 | 7 |  | 78
23 | COc1cc2ncnc(Nc3ccc(NC(=O)c4ccccc4)cc3)c2cc1OC |  | 75 | 67 | 40 | 109 | 69 | 104 | 109 |  | 
24 | N#Cc1cnc2cnc(NCc3cccnc3)cc2c1Nc1ccc(F)c(Cl)c1 | 2 | 1 | 0 | -1 | 0 | 0 | 97 | 93 | 87 | 89
25 | c1ccc2c(-c3ccncc3)c[nH]c2c1 |  | 67 | 72 | 43 | 98 | 48 | 89 | 107 | 77 | 54
26 | N#CC(C#N)=C(N)/C(C#N)=C/c1ccc(O)cc1 | 94 | 78 | 49 | 27 |  |  | 94 |  | 78 | 55
27 | CCN(CC)C(=O)c1ccc(Nc2nc(OCC3CCCCC3)c3nc[nH]c3n2)cc1 | 58 | 7 | 30 | 1 | 18 | 2 | 28 | 7 |  | 70
28 | Cc1ccc(NC2=CC(=O)c3sc(C)nc3C2=O)cc1 | 104 | 78 | 117 | 123 | 101 | 102 | 72 | 111 | 97 | 93
29 | CNc1cc2c(Nc3cccc(Br)c3)ncnc2cn1 | 115 | 59 | 110 | 71 | 87 | 38 | 101 | 74 | 83 | 77
30 | c1ccc(-c2n[nH]c3c2oc2ccccc23)cc1 | 97 | 58 | 66 | 44 | 92 | 64 |  |  | 93 | 78
31 | Nc1n[nH]c2nnc(-c3c(-c4ccccc4)nn4ccccc34)cc12 | 108 | 93 | 111 | 96 | 90 | 68 | 102 | 88 | 78 | 33
32 | Cc1cncc2cccc(S(=O)(=O)N3CCCN(C(=O)CN)C[C@H]3C)c12 |  |  | 60 | 23 |  |  | 90 | 66 | 74 | 81
33 | O=C(Nc1cccc(Nc2nccc(Nc3cccc(C(F)(F)F)c3)n2)c1)C1CC1 | 78 | 36 | 45 | 27 | 106 | 62 | 96 | 128 | 79 | 59
34 | Cc1ccc(S(=O)(=O)/C=C/C#N)cc1 | 94 | 121 | 116 | 120 | 102 | 109 | 74 | 112 | 94 | 97
35 | CC(=O)c1ccc(N2CCOCC2)cc1O |  | 110 | 64 | 56 | 105 | 107 | 128 | 102 |  | 
36 | Cc1nc2cc3nc(-c4cccs4)cnc3cc2n1C | 115 | 89 | 102 | 75 | 107 | 83 | 101 | 84 | 114 | 112
